From PubChem BioAssay AID1159580 (chemical genetic matrix, 2015)
Where “and” joins values, the source holds several entries; their conditions need not be identical. Equal values may be shown once. The whole screen tested about 5,500 compounds, of which about 2,000 (36%) were called active. Another 18% or so got no clear call; they are omitted. Cut-off read from the data, not from the text of the source: active = normalized growth mostly below about 0.91 (no sharp cut-off); inconclusive = no clear call, values can overlap the other calls; inactive = mostly above about 0.92. The list shows a part of the results.

Test: chemical genetic growth profiling, strain panel (AID 1159580);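 note: tested at 20 µM; growth read once vehicle control cultures reached saturation at 30 °C; 1 = growth at the plate median or of vehicle wells; lower values mean less growth of the strain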
Details: S. cerevisiae deletion strains, growth OD

Measured: normalized growth

Oc1cccc2cccnc12
active: locus YAL021C, strain ccr4, stronger effect = lower value 0.0769 | locus YAL026C, strain drs2, stronger effect = lower value 0.0625 | locus YAL030W, strain snc1, stronger effect = lower value 0.0718 | locus YBL061C, strain skt5, stronger effect = lower value 0.0722 | locus YBR009C, strain hhf1, stronger effect = lower value 0.0681 | locus YBR021W, strain FUR4, stronger effect = lower value 0.0928 | locus YBR023C, strain chs3, stronger effect = lower value 0.076 | locus YBR171W, strain sec66, stronger effect = lower value 0.076 | locus YBR229C, strain ROT2, stronger effect = lower value 0.0533 | locus YBR231C, strain swc5, stronger effect = lower value 0.0897 | locus YBR279W, strain paf1, stronger effect = lower value 0.0618 | locus YCL011C, strain gbp2, stronger effect = lower value 0.0567 | locus YCL016C, strain dcc1, stronger effect = lower value 0.229 | locus YCL029C, strain bik1, stronger effect = lower value 0.738 | locus YCL061C, strain MRC1, stronger effect = lower value 0.064 | locus YCL069W, strain vba3, stronger effect = lower value 0.0627 | locus YCR088W, strain abp1, stronger effect = lower value 0.0593 | locus YDL005C, strain med2, stronger effect = lower value 0.646 | locus YDL035C, strain GPR1, stronger effect = lower value 0.0493 | locus YDL040C, strain nat1, stronger effect = lower value 0.476 | locus YDL074C, strain BRE1, stronger effect = lower value 0.0979 | locus YDL101C, strain DUN1, stronger effect = lower value 0.869 | locus YDL134C, strain PPH21, stronger effect = lower value 0.0515 | locus YDL185W, strain tfp1, stronger effect = lower value 0.0598 | locus YDL192W, strain arf1, stronger effect = lower value 0.0601 | locus YDR001C, strain nth1, stronger effect = lower value 0.0574 | locus YDR069C, strain doa4, stronger effect = lower value 0.0712 | locus YDR101C, strain arx1, stronger effect = lower value 0.375 | locus YDR137W, strain rgp1, stronger effect = lower value 0.0843 | locus YDR159W, strain sac3, stronger effect = lower value 0.616 | locus YDR162C, strain NBP2, stronger effect = lower value 0.0547 | locus YDR195W, strain ref2 0.117 | locus YDR297W, strain sur2, stronger effect = lower value 0.0588 | locus YDR318W, strain mcm21, stronger effect = lower value 0.0646 | locus YDR334W, strain swr1, stronger effect = lower value 0.0621 | locus YDR335W, strain msn5, stronger effect = lower value 0.0595 | locus YDR388W, stronger effect = lower value 0.0582 | locus YDR392W, strain spt3, stronger effect = lower value 0.0932 | locus YDR502C, strain sam2, stronger effect = lower value 0.0651 | locus YEL003W, strain gim4, stronger effect = lower value 0.0548 | locus YEL037C, strain rad23, stronger effect = lower value 0.0582 | locus YEL061C, strain CIN8 (second series), stronger effect = lower value 0.0606 | locus YEL061C, strain CIN8, stronger effect = lower value 0.0683 | locus YER015W, strain faa2, stronger effect = lower value 0.0643 | locus YER016W, strain bim1, stronger effect = lower value 0.0729 | locus YER110C, stronger effect = lower value 0.107 | locus YER111C, strain swi4, stronger effect = lower value 0.0869 | locus YER155C, strain BEM2 (second series), stronger effect = lower value 0.0885 | locus YER155C, strain BEM2, stronger effect = lower value 0.503 | locus YER167W, strain BCK2, stronger effect = lower value 0.0575 | locus YFR010W, strain ubp6, stronger effect = lower value 0.0669 | locus YGL078C, strain dbp3, stronger effect = lower value 0.0567 | locus YGL086W, strain mad1, stronger effect = lower value 0.0544 | locus YGL167C, strain pmr1, stronger effect = lower value 0.113 | locus YGL173C, strain kem1, stronger effect = lower value 0.07 | locus YGL227W, strain vid30, stronger effect = lower value 0.0635 | locus YGL240W, strain doc1, stronger effect = lower value 0.0777 | locus YGL248W, strain PDE1, stronger effect = lower value 0.0532 | locus YGL253W, strain hxk2, stronger effect = lower value 0.0539 | locus YGR135W, strain pre9, stronger effect = lower value 0.0644 | locus YGR252W, strain gcn5, stronger effect = lower value 0.152 | locus YHR013C, strain ard1, stronger effect = lower value 0.105 | locus YHR027C, strain rpn1, stronger effect = lower value 0.0611 | locus YHR079C, strain IRE1 (second series), stronger effect = lower value 0.0905 | locus YHR094C, strain hxt1, stronger effect = lower value 0.0596 | locus YHR129C, strain ARP1, stronger effect = lower value 0.576 | locus YHR142W, strain chs7, stronger effect = lower value 0.0731 | locus YHR200W, strain rpn10, stronger effect = lower value 0.0598 | locus YIL066C, strain RNR3, stronger effect = lower value 0.156 | locus YIL073C, strain SPO22, stronger effect = lower value 0.0972 | locus YIL125W, strain kgd1, stronger effect = lower value 0.0587 | locus YIR030C, strain dcg1, stronger effect = lower value 0.0603 | locus YJL092W, strain hpr5, stronger effect = lower value 0.058 | locus YJL095W, strain BCK1 (second series), stronger effect = lower value 0.09 | locus YJL115W, strain asf1, stronger effect = lower value 0.0712 | locus YJL129C, strain trk1, stronger effect = lower value 0.0863 | locus YJL134W, strain LCB3, stronger effect = lower value 0.388 | locus YJL154C, strain vps35, stronger effect = lower value 0.0589 | locus YJL164C, strain tpk1, stronger effect = lower value 0.0791 | locus YJL166W, strain qcr8, stronger effect = lower value 0.0604 | locus YJL168C, strain set2, stronger effect = lower value 0.0577 | locus YJL187C, strain SWE1 (second series), stronger effect = lower value 0.057 | locus YJL187C, strain SWE1, stronger effect = lower value 0.101 | locus YJR043C, strain POL32, stronger effect = lower value 0.0576
inactive: locus YHR079C, strain IRE1, stronger effect = lower value 0.908 | locus YJR066W, strain TOR1, stronger effect = lower value 0.871
0.0533 (active) and 0.903 (inactive): locus YHR030C, strain SLT2, stronger effect = lower value
0.165 (active) and 0.93 (inactive): locus YJL095W, strain BCK1, stronger effect = lower value
